Out of some 16,000 compounds screened, about 5,700 (36%) were called active. Another 24% or so got no clear call; they are omitted. Calls come from the whole dose curve; as a rule, active = well fitted curve in the direction sought with a large enough effect; inconclusive = small, poorly fitted or top-dose-only effect, or effect the other way; inactive = no such curve, though single readings can be large or run the other way. This is one part of the list.
What follows are compounds tested against Cytochrome P450 1A2 (Homo sapiens) (UniProt P05177) (assay: Cytochrome panel assay with activity outcomes). Conditions: recombinant CYP, pro-luciferin dealkylation, luminescence, p450-cyp1a2; series mostly up to 57.1 µM; activity, negative = inhibition: at the top concentration.
% is set by controls: 0 for no effect and ±100 for the full control effect.

Chain of Cytochrome P450 1A2 (Homo sapiens) (P05177 whole entry, looked up): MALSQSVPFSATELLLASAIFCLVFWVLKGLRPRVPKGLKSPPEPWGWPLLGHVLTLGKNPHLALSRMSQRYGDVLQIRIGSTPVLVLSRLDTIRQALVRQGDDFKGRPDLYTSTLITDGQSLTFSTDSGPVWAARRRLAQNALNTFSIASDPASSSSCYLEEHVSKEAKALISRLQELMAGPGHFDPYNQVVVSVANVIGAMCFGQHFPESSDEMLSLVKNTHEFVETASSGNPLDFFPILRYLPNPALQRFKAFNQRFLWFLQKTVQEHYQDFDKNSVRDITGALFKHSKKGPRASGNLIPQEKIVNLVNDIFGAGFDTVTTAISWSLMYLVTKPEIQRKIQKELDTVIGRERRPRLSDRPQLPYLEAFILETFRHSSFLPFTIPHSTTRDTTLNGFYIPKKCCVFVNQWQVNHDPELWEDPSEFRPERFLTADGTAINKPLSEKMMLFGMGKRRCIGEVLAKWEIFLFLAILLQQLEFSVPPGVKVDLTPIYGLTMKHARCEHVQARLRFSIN

Compound | activity, negative = inhibition | AC50
Nc1ccc(CCN2CCN(c3cccc(C(F)(F)F)c3)CC2)cc1 | – | 10000 nM (active)
O=C(c1csnn1)N1CCC2(CC1)CN(Cc1ccncc1)C2 | – | 10000 nM (active)
CCCN(CCC)C1Cc2cc(OC)c(OC)cc2C1 | -8.24% (inactive) | –
CCC1(CC)C(=O)C=CNC1=O | -8.09% [at 25.6 µM] (inactive) | –
O=c1ccc2[nH]cc(C3=CCNCC3)c2[nH]1 | -5.27% (inactive) | –
C[C@@H](Cc1ccc(OCC(=O)O)cc1)NC[C@H](O)c1cccc(Cl)c1 | -4.97% (inactive) | –
CCCCc1ccc2nc(NC(=O)OC)[nH]c2c1 | – | 501 nM (active)
CC(C)COc1ccc(C2(C#N)CC[N+](C)(C)CC2)cc1 | 17.9% (inactive) | –
CN(C)C(=O)Oc1cccc([N+](C)(C)C)c1 | -8.66% (inactive) | –
Cc1c([C@@H](C)[C@H]2NC[C@H](C)C[C@@H]2O)ccc2c1C[C@@H]1[C@H]2CC=C2C[C@@H](O)CC[C@@]21C | 1.34% [at 2.29 µM] (inactive) | –
C1CCc2nnnn2CC1 | – | inactive
COc1ccc(-n2nc(C(F)(F)F)cc2-c2ccc(Cl)cc2)cc1 | – | 501 nM (active)
COc1ccc(C2SCC(=O)Nc3c2c(C)nn3C2CCOC(C)(C)C2)cc1 (stereo not drawn) | -2.75% (inactive) | –
Cn1cnc(CCN)c1 | -2.55% (inactive) | –
COCOc1ccc(Br)cc1C(=O)/C=C\c1ccc2c(c1)OCO2 | -3.01% [at 11.4 µM] (inactive) | –
CC[C@]1([C@H]2O[C@@H]([C@@H]3O[C@](O)(CO)[C@@H](C)C[C@H]3C)C[C@H]2C)CC[C@@H]([C@]2(C)CC[C@@]3(C[C@@H](O)[C@@H](C)[C@@H]([C@H](C)[C@H](OC)[C@H](C)C(=O)O)O3)O2)O1 | -4.88% [at 25.6 µM] (inactive) | –
O=[N+]([O-])O[C@H]1CO[C@H]2[C@H]1OC[C@@H]2O[N+](=O)[O-] | 0.921% [at 25.6 µM] (inactive) | –
CCN1CCN(c2ccc(NC(=O)C(C)C)cc2Cl)CC1 | -5.66% (inactive) | –
CNC(C)Cc1ccccc1Sc1ccc(O)cc1 (stereo not drawn) | -2.13% (inactive) | –
CN1[C@@H]2CCC[C@H]1CC(=O)C2 | -13.3% [at 25.6 µM] (inactive) | –
OCc1cnc[nH]1 | 2.94% (inactive) | –
O=C(Cc1ccc(Cl)c(Cl)c1)N1CCCC[C@H]1CN1CCCC1 | -16.4% (inactive) | –
O=C(NCP(=O)(O)O)c1cccnc1 | -11.9% [at 11.4 µM] (inactive) | –
COc1ccc(C[C@H]2NC[C@H](O)[C@@H]2OC(C)=O)cc1 | -31.9% (inactive) | –
COc1ccc(NC(=O)NC2CC3CCCC(C2)N3Cc2ccccc2)cc1 (stereo not drawn) | 1.27% (inactive) | –

Compound | activity, negative = inhibition | AC50
COc1cc(/C=N/NC(=O)CN2CC(c3ccccc3)CC2=O)ccc1OC(=O)N(C)C (stereo not drawn) | -10.2% (inactive) | –
CNC[C@H](O)c1ccc(O)c(OC)c1 | -0.882% [at 25.6 µM] (inactive) | –
Clc1cncc(N2CCNCC2)n1 | – | 2000 nM (active)
COC(=O)Nc1nc2ccc(C(=O)c3cccs3)cc2[nH]1 | – | 1580 nM (active)
NC[C@H](CS(=O)(=O)O)c1ccc(Cl)cc1 | -14.4% (inactive) | –
O=c1oc(Cl)c(Cl)c2ccccc12 | – | 1000 nM (active)
Cc1ccc(C2CC(=O)C(C=NCCN3CCN(C(=O)Cc4ccccc4)CC3)=C(O)C2)cc1 (stereo not drawn) | 6.67% (inactive) | –
Nc1nc(OCc2ccccc2)c2[nH]cnc2n1 | – | 1000 nM (active)
CC(C)CN1CC2(CCN(C(=O)c3ccncc3)CC2)C1 | -7.67% (inactive) | –
CC(C)c1nccn1Cc1ccc(Cl)cc1Cl | -14.7% [at 11.4 µM] (inactive) | –
COc1cc2ccccc2c2cc([N+](=O)[O-])oc12 | – | 126 nM (active)
O=C(O)C[C@H]1NCc2cc3ccccc3nc21 | -4.93% [at 2.29 µM] (inactive) | –
O=C(O)c1cc(N=Nc2ccc([As](=O)(O)O)cc2)ccc1O | -9.91% [at 11.4 µM] (inactive) | –
COc1ccc2[nH]c(C(=O)c3ccccc3)cc2c1 | – | 100 nM (active)
CCCn1c(C)c(C(=O)c2cccc3ccccc23)c2ccccc21 | – | 2000 nM (active)
COC1=C[C@H]2C3=C([C@H]2C1=O)[C@H](NC(C)=O)CCc1cc(OC)c(OC)c(OC)c13 | -7.51% [at 25.6 µM] (inactive) | –
c1ccc2c(c1)Sc1ccccc1N2C[C@H]1CN2CCC1CC2 | -5.29% [at 11.4 µM] (inactive) | –
NC1=Nc2ccccc2Oc2ccccc21 | – | 12600 nM (active)
COC(=O)[C@H]1[C@H](c2ccccc2)C(=O)[C@@]2(O)c3ccccc3O[C@@]12c1ccccc1 | -5.65% [at 11.4 µM] (inactive) | –
C/C=C1\C[N@@+]2(C)CC[C@@]34C(=C(C=O)[C@H]1C[C@H]32)Nc1ccccc14 | – | inactive
CN1[C@H]2CC(=O)C[C@@H]1[C@@H](O)C2 | -6.99% [at 25.6 µM] (inactive) | –
OC1(c2ccc(F)cc2)CCNC1 (stereo not drawn) | -3.59% (inactive) | –
O=C1OC(=O)[C@@H]2[C@@H]1[C@@H]1CC[C@H]2O1 | -1.88% (inactive) | –
O=C(c1ccccc1F)c1cn(CC(=O)N2CCOCC2)c2ccccc12 | 0.466% (inactive) | –
CN1CC[C@@]2(CCCN(C(=O)c3ccncc3)C2)C1 | 2.09% (inactive) | –

Compound | activity, negative = inhibition | AC50
C/C(=C\c1ccc(N(C)C)cc1)[N+](=O)[O-] | – | 1410 nM (active)
CCCn1c(C)c(C(=O)c2ccc3ccccc3c2)c2ccccc21 | – | 6310 nM (active)
COc1ccc2c3c1O[C@@H]1C(=O)CC[C@@]4(O)[C@@H](C2)N(CC2CC2)CC[C@]314 | – | inactive
NC(=O)c1ncn([C@H]2O[C@@H](CO)[C@@H](O)[C@@H]2O)n1 | 2.01% [at 25.6 µM] (inactive) | –
COC(=O)c1cc2c(cn1)[nH]c1ccccc12 | – | 631 nM (active)
NN=C(N)N | -5.67% (inactive) | –
CN(C)CS/C(N)=N/[C@H](O)C(Cl)(Cl)Cl | 4.09% [at 2.29 µM] (inactive) | –
c1cncc(CNCCN2CCNCC2)c1 | 6.05% [at 11.4 µM] (inactive) | –
NCCCN1CCN(c2ccccc2)CC1 | -15.9% [at 11.4 µM] (inactive) | –
C[C@@H]1O[C@H](C[N+](C)(C)C)CS1 | 0.254% (inactive) | –
CCN1C[C@]2(COC)CC[C@H](O)[C@@]34[C@@H]5C[C@H]6[C@@H](OC)[C@H]5[C@](O)(C[C@@H]6OC)[C@@](O)([C@@H](OC)[C@H]23)[C@@H]14 | 0.799% [at 25.6 µM] (inactive) | –
O=[As](O)(O)c1ccc(N=Nc2ccc([As](=O)(O)O)cc2)cc1 | -13.9% [at 11.4 µM] (inactive) | –
C[C@H](N)[C@@H](O)c1ccccc1 | 0.0945% [at 25.6 µM] (inactive) | –
COc1ccc2[nH]cc(C3=CCNCC3)c2c1 | – | 251 nM (active)
O=C1c2ccccc2-c2cc([N+](=O)[O-])c([N+](=O)[O-])cc21 | – | 251 nM (active)
N[C@@H]1CCc2cc(O)c(O)cc2C1 | -3.23% (inactive) | –
CN(C)CCOC(=O)COc1ccc(Cl)cc1 | – | 10000 nM (active)
CC(=O)c1ccc2c(c1)N(CCCN(C)C)c1ccccc1S2 | – | 1580 nM (active)
N[C@@H](Cc1cc(Br)c(O)c(Br)c1)C(=O)O | -2.84% [at 11.4 µM] (inactive) | –
COc1ccc2c3c([nH]c2c1)C(C)=NCC3 | – | 794 nM (active)
Nc1nc(N)c2nc(CNc3ccc(C(=O)N[C@H](CCC(=O)O)C(=O)O)cc3)cnc2n1 | -19.4% (inactive) | –
c1cc(CN2CCCC3(CCNCC3)C2)ccn1 | -1.58% (inactive) | –
NCC#Cc1ccccc1 | – | 3160 nM (active)
O=C(O)CC[N+](=O)[O-] | -2.88% (inactive) | –
CC(C)[C@]1(O)[C@@H](OC(=O)c2ccc[nH]2)[C@]2(O)[C@@]3(C)C[C@@]4(O)O[C@@]5([C@H](O)[C@@H](C)CC[C@]35O)[C@]2(O)[C@]41C | -17.2% [at 2.29 µM] (inactive) | –

Compound | activity, negative = inhibition | AC50
CC1=NCCc2c1[nH]c1cc(O)ccc21 | – | 12600 nM (active)
CS(=N)(=O)CC[C@H](N)P(=O)(O)O (stereo partly drawn) | -13.9% [at 11.4 µM] (inactive) | –
O=C(c1cc(=O)[nH]c2ccc(Br)cc12)N1CCC2(CC1)OCCO2 | 7.44% (inactive) | –
c1cc(CN2CC3(CCNCC3)C2)ccn1 | – | inactive
CCCCC/C=C\C/C=C\C/C=C\C/C=C\CCCC(=O)NCC(=O)O | -16.2% (inactive) | –
CC(=O)OCC1=C(C(=O)[O-])N2C(=O)[C@@H](NC(=O)CCC[C@@H](N)C(=O)[O-])[C@@H]2SC1.[Zn+2] | -8.72% (inactive) | –
CC(=Nc1c(C)n(C)n(-c2ccccc2)c1=O)c1c(O)n(Cc2ccccc2)c(=O)[nH]c1=O | -6.48% (inactive) | –
N[C@@H]1C=CC=C(C(=O)O)C1 | -6.11% (inactive) | –
O=C1Nc2ccc(I)cc2/C1=C/c1cc(Br)c(O)c(Br)c1 | – | 794 nM (active)
O=C(O)C(O)(c1ccc(-c2ccccc2)cc1)c1ccc(-c2ccccc2)cc1 | -16.4% [at 11.4 µM] (inactive) | –
Cc1ccc(S(=O)(=O)N[C@@H](CCCCN)C(=O)CCl)cc1 | 3.11% (inactive) | –
CNC[C@H](O)c1ccc(O)cc1 | -7.35% [at 25.6 µM] (inactive) | –
CC(C)C(=O)CP(=O)(O)O | -6.25% [at 11.4 µM] (inactive) | –
COc1ccc2[nH]c3c(c2c1)CCN=C3C | – | 1580 nM (active)
CC[C@@]1(O)C(=O)OCc2c1cc1n(c2=O)Cc2cc3c(NC(=O)CN)cccc3nc2-1 | -12.3% [at 2.29 µM] (inactive) | –
S=C(S)N1CCCC1 | – | 31600 nM (active)
CCCC(CCC)C(=O)O | -4.79% (inactive) | –
CC[C@H]1CN2CC[C@@H]1C[C@H]2[C@@H](O)c1ccnc2ccc(OC)cc12 | -5.06% [at 25.6 µM] (inactive) | –
O[Si@](CCCN1CCCCC1)(c1ccc(F)cc1)C1CCCCC1 | -13.9% (inactive) | –
O=C(Oc1ccccc1)N1CCC2(CCCN(Cc3nccs3)C2)CC1 | 1.1% (inactive) | –
C[C@]12CC[C@H]3c4ccc(O)cc4CC[C@@H]3[C@H]1CC[C@@H]2OC(=O)CCc1ccccc1 | -13.8% [at 2.29 µM] (inactive) | –
C=C[C@@H]1CN2CC[C@H]1C[C@H]2[C@H](O)c1ccnc2ccccc12 | -18.2% [at 11.4 µM] (inactive) | –
Oc1ccc2[nH]cc(CCCCN3CC=C(c4ccccc4)CC3)c2c1 | – | 31600 nM (active)
